Assay [1] in a line: Nuclear factor erythroid 2-related factor 2/antioxidant responsive element (Nrf2/ARE) small molecule agonists: qHTS cell viability counter screen in human keratinocytes (AID 1919968; active = well fitted curve in the direction sought with a large enough effect in the repeat runs; an effect the other way counts as inactive or inconclusive; also: nearly all actives have a fitted effect of over 55% in size; also: potency is read from the fitted curve at half-maximal effect). An outline of the steps:
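KeratinoSens cells (HaCaT keratinocytes stably carrying an ARE-luciferase reporter) were seeded at 1,500 cells/well and rested 5 h at 37 C/5% CO2. They were then exposed to compounds in DMSO for 23 h. Viability was read by CellTiter-Fluor fluorescence after 1 h.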

A short description of assay [2]: Nuclear factor erythroid 2-related factor 2/antioxidant responsive element (Nrf2/ARE) small molecule agonists: luciferase reporter gene qHTS assay in human keratinocytes (AID 1919969). Also: nearly all actives have a fitted effect of over 35% in size. Also: potency is read from the fitted curve at half-maximal effect. A general note: A reporter such as luciferase makes a cellular process visible.
Assay [3] deals with KiSS-1 receptor (Homo sapiens) (UniProt Q969F8). Nature of the assay: Human kisspeptin (KISS1R) small molecule agonists, calcium flux assay in KISS1R-HEK293 cells (AID 1920064; active = well fitted curve in the direction sought with a large enough effect in the repeat runs; an effect the other way counts as inactive or inconclusive). An outline of the steps: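 HEK293 cells stably expressing human KISS1R were plated 18 h at 37 °C, loaded with calcium dye for 1 h at 37 °C, then given compound by pin tool. Fluorescence (Ex/Em 480/540) was read kinetically for 3 min.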
(Calcium flux is commonly read through the fluorescence of an indicator in the cells.)

Assay [4] is described as follows: G protein-coupled receptor (GPCR) small molecule agonists, calcium flux assay: HEK293 wild type cell line counter screen (AID 1920065). Also: potency is read from the fitted curve at half-maximal effect. In short, it runs like this:
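Cells were plated and cultured 18 h at 37 C/5% CO2, then loaded with calcium dye for 1 h at 37 C. Compounds in DMSO were pin-transferred in agonist mode, and fluorescence (Ex/Em 480/540) was read kinetically for 3 min at 1 s intervals.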

The nature of assay [5]: p53 small molecule agonists, cell-based qHTS assay with human liver microsomes (AID 1963577). In short, it runs like this: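 p53RE-bla cells, 4,000/well, compound added after 5 h, with human liver microsomes 0.5 mg/mL and NADPH 0.5 mg/mL final; 16 h at 37 C, then LiveBLAzer 2 h RT, fluorescence.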
Assay [6] is described as follows: p53 small molecule agonists, cell-based qHTS assay with rat liver microsomes (AID 1963578). In short, it runs like this:
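p53RE-bla cells, 4,000/well, pre-incubated 5 h, then given compounds plus rat liver microsomes (0.5 mg/mL final) and NADPH (0.5 mg/mL final). Incubation 16 h at 37 C; beta-lactamase reporter read by LiveBLAzer fluorescence after 2 h at room temperature.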
(qHTS replaces the single test concentration by a dilution series.)

A short description of assay [7]: p53 small molecule agonists, cell-based qHTS assay with human liver microsomes: qHTS cell viability counter screen (AID 1963579). Also: nearly all actives have a fitted effect of over 45% in size. Also: potency is read from the fitted curve at half-maximal effect. In short, it runs like this:
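p53RE-bla cells, 4,000/well, dosed 5 hours after plating, with human liver microsomes (0.5 mg/mL final) plus NADPH (0.5 mg/mL final), 16 hours at 37 C. Viability read as CellTiter-Glo luminescence after 30 min at room temperature.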

The nature of assay [8]: p53 small molecule agonists, cell-based qHTS assay with rat liver microsomes: qHTS cell viability counter screen (AID 1963580). Also: nearly all actives have a fitted effect of over 45% in size. Also: potency is read from the fitted curve at half-maximal effect. In short, it runs like this: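 p53RE-bla HCT-116 cells were exposed 16 h at 37 C to compounds with rat liver microsomes (0.5 mg/mL) and NADPH (0.5 mg/mL). Viability was measured in the same wells as ATP content by CellTiter-Glo luminescence.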
Assay [9] is described as follows: p53 small molecule agonists, cell-based qHTS assay: qHTS cell viability counter screen (AID 1963581). Also: nearly all actives have a fitted effect of over 45% in size. Also: potency is read from the fitted curve at half-maximal effect. In short, it runs like this:
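p53RE-bla HCT-116 cells were exposed to compounds for 16 h at 37 C; after the beta-lactamase FRET read in the same wells, CellTiter-Glo was added and luminescence (intracellular ATP) read after 30 min at room temperature.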

The nature of assay [10]: p53 small molecule agonists, cell-based qHTS assay (AID 1963582; active = well fitted activation curve with a large enough effect in the signal ratio in the repeat runs, not every such curve was filed as active; the % refers to the signal ratio). An outline of the steps:
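p53RE-bla beta-lactamase reporter cells rested 5 h at 37 C/5% CO2, then received compounds in DMSO by pin transfer and were incubated 16 h at 37 C. LiveBLAzer B/G FRET substrate was loaded for 2 h at room temperature before fluorescence reading.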

For assay [11], the target named is 5-hydroxytryptamine receptor 2A (Homo sapiens) (UniProt P28223). Briefly: 5-hydroxytryptamine receptor 2A (HTR2A) small molecule antagonists, cell-based qHTS assay (AID 1963586). Also: nearly all actives have a fitted effect of over 45% in size. An outline of the steps:
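Antagonist-mode intracellular calcium assay: DOI (4 nM) added after 5 min compound pre-incubation at room temperature to dye-loaded HTR2A-CHO cells. Fluorescence followed for 3 min, sampled every second.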

The target is the same in assay [12]. Briefly: 5-hydroxytryptamine receptor 2A (HTR2A) small molecule agonists, cell-based qHTS assay (AID 1963587). Also: nearly all actives have a fitted effect of over 30% in size. Also: potency is read from the fitted curve at half-maximal effect. An outline of the steps:
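CHO cells stably expressing human HTR2A, plated 18 h, loaded with calcium dye 1 h at 37 C. Agonist mode: compounds added and intracellular calcium fluorescence recorded kinetically for 2 min at 1 sec intervals.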

In assay [13] the target is Muscarinic acetylcholine receptor M1 (Homo sapiens) (UniProt P11229). Briefly: Cholinergic receptor muscarinic 1 (CHRM1) small molecule antagonists, cell-based qHTS assay (AID 1963588). Also: nearly all actives have a fitted effect of over 40% in size. In short, it runs like this:
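CHRM1-CHO calcium-flux assay, antagonist mode. Cells were seeded 18 h, dye-loaded 1 h at 37 C and given compound for 5 min at RT, then acetylcholine was added at 50nM. FDSS fluorescence was read 3 min; 15 concentrations, three runs.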

For assay [14] the target is unchanged. Briefly: Cholinergic receptor muscarinic 1 (CHRM1) small molecule agonists, cell-based qHTS assay (AID 1963589). Also: nearly all actives have a fitted effect of over 35% in size. Also: potency is read from the fitted curve at half-maximal effect. An outline of the steps: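 CHO cells stably expressing human CHRM1, seeded 18 h at 37 C/5% CO2, dye-loaded 1 h at 37 C, then given compound in agonist mode; intracellular calcium fluorescence read kinetically at 1 s intervals. Fifteen concentrations, three independent runs.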

Assay [15] is described as follows: cAMP Responsive Elements (CRE) small molecule agonists, cell-based qHTS assay (AID 1963590). An outline of the steps: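 CRE-bla HEK 293T cells in DMEM with 10% dialyzed FBS, NEAA, pyruvate and 25 mM HEPES were plated 18 h at 37 C/5% CO2, then exposed to compounds in DMSO for 3 h before LiveBLAzer B/G FRET substrate addition.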
Assay [16] is described as follows: cAMP Responsive Elements (CRE) small molecule antagonists, cell-based qHTS assay (AID 1963591; active = well fitted inhibition curve with a large enough effect in the signal ratio in the repeat runs, not every such curve was filed as active; the % refers to the signal ratio). An outline of the steps: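 CRE-bla HEK293T cells were plated 18 h at 37 °C/5% CO2, pinned with compound in DMSO, then stimulated with NKH477 at 0.25 uM final for 3 h. LiveBLAzer B/G FRET substrate was added and plates incubated 2 h at room temperature.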
In assay [17] the target is Beta-2 adrenergic receptor (Homo sapiens) (UniProt P07550). Nature of the assay: Adrenergic beta2 receptor (ADRB2) small molecule antagonists, cell-based qHTS assay (AID 1963592). Also: series mostly up to about 92 µM; nearly all actives have a fitted effect of over 50% in size. In short, it runs like this:
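Cells (CHO, stable ADRB2 overexpression) incubated 18-20hr at 37C; compounds added from DMSO; agonist mix (1nM isoproterenol, 100uM IBMX, 25uM Ro-20-1724) added; 0.5hr RT; d2-cAMP and anti-cAMP-cryptate added; 1hr RT; 665/615 nm read.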

Assay [18] has the same target. Briefly: Adrenergic beta2 receptor (ADRB2) small molecule agonists, cell-based qHTS assay (AID 1963593).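 Also: CHO cells stably overexpressing human ADRB2.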 In short, it runs like this:
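CHO cells stably over-expressing ADRB2 were plated overnight at 37C, then dosed with compounds plus a stimulation mix containing 100uM IBMX and 25uM Ro-20-1724 for 0.5hr at room temperature. cAMP was measured by HTRF competition, 1hr.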

Assay [19] concerns the target D(2) dopamine receptor (Homo sapiens) (UniProt P14416). Briefly: Dopamine D2 receptor (DRD2) small molecule agonists, cell-based qHTS assay (AID 1963594). Also: nearly all actives have a fitted effect of over 35% in size. In short, it runs like this:
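HEK293 cells stably expressing human DRD2, pre-treated with PDE inhibitor Ro20-1724 (0.1 mM final) and compound 10 min at room temperature, then stimulated with NKH477 (200nM […]) for 30 min. cAMP read by HTRF (665/620 nm).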

The target is the same in assay [20]. Briefly: Dopamine D2 receptor (DRD2) small molecule antagonists, cell-based qHTS assay (AID 1963595; active = well fitted inhibition curve with a large enough effect in the signal ratio in the repeat runs, with a control signal flat; the % refers to the signal ratio; also: potency is read from the fitted curve at half-maximal effect). In short, it runs like this:
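Human DRD2 antagonist qHTS measuring cAMP by HTRF. The cells are exposed to compound for 10 min, then to NKH477 (200 nM) and quinpirole (12 nM) for 30 min at RT, with Ro20-1724 (0.1 mM) present throughout.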

“And” between values parts separate entries of the source, which are not always exact repeats. Equal entries are not always repeated. Inconclusive results are not listed. A structure can be active in one record and inactive in another. The source made the active and inactive calls. Unless noted, calls follow the shape of the full dose curve.

Chain of KiSS-1 receptor (Homo sapiens) (Q969F8 whole entry, looked up): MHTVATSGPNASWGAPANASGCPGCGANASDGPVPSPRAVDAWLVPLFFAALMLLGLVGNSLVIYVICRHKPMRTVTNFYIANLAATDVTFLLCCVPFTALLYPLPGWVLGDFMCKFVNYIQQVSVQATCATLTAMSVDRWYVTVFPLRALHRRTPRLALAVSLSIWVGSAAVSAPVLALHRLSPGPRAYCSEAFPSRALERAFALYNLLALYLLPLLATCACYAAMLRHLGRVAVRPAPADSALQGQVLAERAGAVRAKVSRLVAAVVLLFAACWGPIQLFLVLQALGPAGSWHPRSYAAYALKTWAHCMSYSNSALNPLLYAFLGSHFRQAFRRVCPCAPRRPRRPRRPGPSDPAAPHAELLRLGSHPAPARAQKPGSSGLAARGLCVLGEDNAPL
Chain of Muscarinic acetylcholine receptor M1 (Homo sapiens) (P11229 whole entry, looked up): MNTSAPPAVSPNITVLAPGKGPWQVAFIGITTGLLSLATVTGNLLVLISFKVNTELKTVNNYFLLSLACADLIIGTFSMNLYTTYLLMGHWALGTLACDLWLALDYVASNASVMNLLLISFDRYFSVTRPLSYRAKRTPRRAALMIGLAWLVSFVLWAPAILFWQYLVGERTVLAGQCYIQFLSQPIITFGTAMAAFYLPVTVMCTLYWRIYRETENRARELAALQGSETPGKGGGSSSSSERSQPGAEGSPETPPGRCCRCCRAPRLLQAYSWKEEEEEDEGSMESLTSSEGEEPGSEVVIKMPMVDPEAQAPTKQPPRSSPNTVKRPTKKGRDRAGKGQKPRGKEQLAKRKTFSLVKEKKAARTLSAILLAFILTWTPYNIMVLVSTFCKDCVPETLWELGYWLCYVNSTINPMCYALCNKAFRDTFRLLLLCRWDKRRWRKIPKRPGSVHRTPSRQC
Chain of D(2) dopamine receptor (Homo sapiens) (P14416 whole entry, looked up): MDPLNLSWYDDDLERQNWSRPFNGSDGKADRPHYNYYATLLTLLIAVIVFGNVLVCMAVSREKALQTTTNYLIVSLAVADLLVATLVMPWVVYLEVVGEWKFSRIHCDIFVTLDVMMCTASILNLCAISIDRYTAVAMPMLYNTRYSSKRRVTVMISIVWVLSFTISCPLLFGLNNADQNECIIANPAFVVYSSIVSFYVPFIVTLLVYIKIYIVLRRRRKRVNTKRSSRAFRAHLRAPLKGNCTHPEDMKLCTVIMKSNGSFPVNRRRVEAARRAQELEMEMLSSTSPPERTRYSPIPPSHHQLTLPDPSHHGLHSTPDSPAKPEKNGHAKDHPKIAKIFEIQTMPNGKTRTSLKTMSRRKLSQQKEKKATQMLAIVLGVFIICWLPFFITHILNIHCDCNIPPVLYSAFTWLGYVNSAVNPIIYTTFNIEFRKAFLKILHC
Chain of Beta-2 adrenergic receptor (Homo sapiens) (P07550 whole entry, looked up): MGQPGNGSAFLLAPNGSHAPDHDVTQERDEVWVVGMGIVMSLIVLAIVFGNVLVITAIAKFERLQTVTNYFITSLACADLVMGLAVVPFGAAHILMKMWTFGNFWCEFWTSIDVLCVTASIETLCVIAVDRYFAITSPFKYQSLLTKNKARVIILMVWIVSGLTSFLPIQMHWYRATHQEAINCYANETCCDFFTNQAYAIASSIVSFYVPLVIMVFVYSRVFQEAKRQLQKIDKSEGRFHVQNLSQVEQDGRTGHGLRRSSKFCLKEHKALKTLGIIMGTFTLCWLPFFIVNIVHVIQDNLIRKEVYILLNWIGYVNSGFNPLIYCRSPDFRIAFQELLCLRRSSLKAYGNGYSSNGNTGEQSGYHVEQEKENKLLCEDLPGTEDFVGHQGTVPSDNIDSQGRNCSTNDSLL
Chain of 5-hydroxytryptamine receptor 2A (Homo sapiens) (P28223 whole entry, looked up): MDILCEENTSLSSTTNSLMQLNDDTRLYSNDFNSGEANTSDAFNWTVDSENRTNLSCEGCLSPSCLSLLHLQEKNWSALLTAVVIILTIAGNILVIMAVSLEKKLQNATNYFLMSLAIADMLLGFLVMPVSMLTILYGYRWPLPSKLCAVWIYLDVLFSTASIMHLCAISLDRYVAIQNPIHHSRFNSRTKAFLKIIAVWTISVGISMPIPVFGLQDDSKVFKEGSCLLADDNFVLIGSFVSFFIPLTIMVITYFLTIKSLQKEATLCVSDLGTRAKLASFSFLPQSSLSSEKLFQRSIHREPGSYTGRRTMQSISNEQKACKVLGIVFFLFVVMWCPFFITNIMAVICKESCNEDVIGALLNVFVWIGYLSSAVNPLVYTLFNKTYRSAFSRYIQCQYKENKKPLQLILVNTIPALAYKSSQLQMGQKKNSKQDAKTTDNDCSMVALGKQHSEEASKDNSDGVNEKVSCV

Regarding `CCCCCCCCCCN`, the Potency result in assay [1], in assay [2], in assay [3], in [4], in assay [5] and in [6] was “inactive” in each case. In addition, the Potency result in [7], in assay [8], in [9], in assay [10], in assay [11] and in assay [12] was “inactive” in each case. Further, the Potency result in assay [13], in [14], in assay [15], in assay [16], in assay [17] and in assay [18] was “inactive” each time. Besides, the Potency result in assay [19] and in [20] was “inactive” in each case.

For the compound `C[C@]12CC[C@@H]3c4ccc(O)cc4C[C@@H](CCCCCCCCCS(=O)CCCC(F)(F)C(F)(F)F)[C@H]3[C@@H]1CC[C@@H]2O` (some centres undefined), the Potency entry in [1] was “inactive and 4.73 µM (active)”. Moreover, the Potency result in [2], in [4], in assay [6], in assay [7], in assay [9] and in assay [10] was “inactive” in each case. Further, the Potency result in assay [12], in assay [13], in [14], in assay [15], in [16] and in assay [17] was “inactive” in each case. In addition, the Potency result in assay [19] and in assay [20] was “inactive” each time.

On to `CCN=c1cc2oc3cc(NCC)c(C)cc3c(-c3ccccc3C(=O)OCC)c-2cc1C`, for which the Potency entry in assay [1], in [5], in assay [6], in assay [11] and in [13] was “inactive” each time. Moreover, the Potency result in assay [2] was “inactive and 27.3 µM (active)”; in assay [4], 38.8 µM (active) and 30.9 µM (active); in assay [7], 40.6 µM (active) and 40.8 µM (active); in assay [8], 20.4 µM (active) and 40.8 µM (active); in [9] it was 45.6 µM (active); in assay [12], 5.47 µM (active) and 19.5 µM (active). The Potency was 19.4 µM (active) and 19.5 µM (active) in [14]; 34.4 µM (active) in assay [20].

As to `CC(O)CN(CCN(CC(C)O)CC(C)O)CC(C)O` (centres undefined), the Potency entry in assay [1], in [2], in assay [3], in assay [4], in assay [5] and in [6] was “inactive” each time. Also, the Potency entry in assay [7], in [8], in assay [9], in assay [10], in assay [11] and in [12] was “inactive” each time. Also, the Potency result in assay [13], in assay [14], in assay [15], in [16], in assay [17] and in assay [18] was “inactive” each time. Further, the Potency result in assay [19] and in [20] was “inactive” in each case.

For the compound `COc1cc(C=O)ccc1O`, the Potency entry in assay [1], in [2], in [5], in assay [6], in [7] and in assay [8] was “inactive” each time. For the same compound, the Potency result in assay [9], in [10], in assay [11], in assay [12], in assay [14] and in assay [15] was “inactive” throughout. For the same compound, the Potency result in [16], in assay [17], in assay [18], in [19] and in [20] was “inactive” throughout.

`CCCCC(CC)C(=O)O` (centres undefined): the Potency entry in assay [1], in assay [2], in [4], in assay [7], in [8] and in [9] was “inactive” throughout. For the same compound, the Potency entry in assay [11], in assay [13], in assay [14], in assay [15], in [16] and in [17] was “inactive” in each case. For the same compound, the Potency result in [18] was “inactive”.

As to `CCC(C)(O)CCCC(C)C` (centres undefined), the Potency result in [1], in assay [2], in assay [4], in [5], in assay [6] and in [7] was “inactive” in each case. In addition, the Potency result in assay [8], in assay [10], in [11], in assay [13], in [14] and in assay [15] was “inactive” throughout. For the same compound, the Potency entry in [16], in [17], in assay [18], in assay [19] and in assay [20] was “inactive” each time.

For `CS(=O)(=O)OCCCCOS(C)(=O)=O`, the Potency entry in assay [1], in assay [2], in assay [4], in assay [5], in [6] and in [7] was “inactive” each time. Besides, the Potency entry in assay [9], in [10], in assay [15], in assay [16], in [17] and in assay [18] was “inactive” each time. In addition, the Potency entry in assay [19] and in [20] was “inactive” each time.
